High-throughput results deposited in PubChem BioAssay by National Center for Advancing Translational Sciences (NCATS).
Rows were chosen to be rich in hits. Some 2.2% of all compounds tested hit in one or more screens of this group.
Mito fusion act: inhibitors of mitochondrial division or activators of mitochondrial fusion. S. cerevisiae fusion-defective mutant growth rescue, CellTiterGlo 48 h. Potency, µM (doses to about 46.1 µM), without a hit: top-dose growth rescue (activation), hits mostly activators. actives 0.23% (n = 320,000). AID 485298; further: % of control where 0% means no effect; nearly all actives have a fitted effect of over 45% in size
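Luminescent cell viability in 1536-well qHTS format served as the measure of rescued growth in ts fusion-mutant S. cerevisiae cultured on non-fermentable YPEG for 48 hours at 37C.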
Abeta rescue: A-beta toxicity reversal in yeast. yeast expressing A-beta42, growth rescue, OD600, 48 h; response scale: 0% DMSO, 100% iron-clioquinol control. actives 0.063% (n = 410,000). AID 1347071. Potency, µM (highest dose often 46.1 µM), actives largely listed as activators; further: nearly all actives have a fitted effect of over 55% in size
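Growth rescue measured by 600 nm absorbance after 48 h yeast culture at 30 C with compound. Values normalized between DMSO and an equimolar ferric chloride plus clioquinol control.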
FUS suppressor: FUS proteinopathy suppression in yeast. S. cerevisiae FUS-expressing, growth rescue, OD600, 24 h. Potency, µM (highest dose often 76.6 µM), actives largely listed as activators. actives 0.24% (n = 390,000). AID 1347120;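 further: plate controls were DMSO vehicle for no effect and reference control for full effect; nearly all actives have a fitted effect of over 55% in size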
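Yeast FUS proteinopathy model; galactose-induced FUS (2%), starting OD 0.005. Cpds in dilution series, 24hr, 30C, 99% humidity. Abs 600 nm growth. Pos ctrl CP55940 (top 92uM final); neg ctrl DMSO.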
TDP-43 yeast inh: inhibitors of TDP-43 toxicity in yeast; TDP-43 expressing yeast growth rescue, BacTiter-Glo, 24 h; Potency, µM (highest dose often 46.1 µM), for the others: at the top dose growth rescue (activation), most hits filed as activators; actives 1.8% (n = 410,000); AID 652104; further: % of control where 0% means no effect; nearly all actives have a fitted effect of over 50% in size
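Cell-based yeast growth screen: TDP-43 expression induced in galactose, inoculum OD600=0.02 after raffinose pregrowth to mid-log. Read-out BacTiter-Glo luminescence at 24 hr, 30 deg C; inhibition of toxicity seen as signal increase.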
aSyn rescue: inhibitors of alpha-synuclein toxicity in yeast | actives 0.14% (n = 370,000) | Potency, µM (highest dose often 46.1 µM), inactives show top-dose growth rescue (activation), actives largely listed as activators | Yeast expressing alpha-synuclein, growth rescue, BacTiter-Glo, 24 h | AID 652106; further: % of control where 0% means no effect; nearly all actives have a fitted effect of over 65% in size
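Rescue of yeast growth: cells expressing toxic alpha-synuclein, induced in galactose at OD600 0.02, incubated with compound 24 h at 30 C. ATP luminescence quantified growth; inhibitors of toxicity appear as activators.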
ERG-DNA inh: ERG Ets/DNA interaction inhibition. P11308. fluorescence polarization, His-ERG Ets domain / labelled DNA. Potency, µM (titrated, usually from 76.9 µM), for the others: top-dose FP activity, negative = inhibition, usual class: inhibitors. actives 0.028% (n = 370,000). AID 624246; active means well fitted inhibition curve with a large enough effect in the polarisation, with a control signal flat; inconclusive means small, poorly fitted or top-dose-only effect, or effect the other way, or a change in a side signal; inactive means no such curve, though single readings can be large or run the other way; the % refers to the polarisation;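 further: polarization taken with two DNA probes labelled with fluorescein and Texas red; % of control where 0% means no effect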
Target sequence (P11308 whole entry, looked up, the tested form may be a part): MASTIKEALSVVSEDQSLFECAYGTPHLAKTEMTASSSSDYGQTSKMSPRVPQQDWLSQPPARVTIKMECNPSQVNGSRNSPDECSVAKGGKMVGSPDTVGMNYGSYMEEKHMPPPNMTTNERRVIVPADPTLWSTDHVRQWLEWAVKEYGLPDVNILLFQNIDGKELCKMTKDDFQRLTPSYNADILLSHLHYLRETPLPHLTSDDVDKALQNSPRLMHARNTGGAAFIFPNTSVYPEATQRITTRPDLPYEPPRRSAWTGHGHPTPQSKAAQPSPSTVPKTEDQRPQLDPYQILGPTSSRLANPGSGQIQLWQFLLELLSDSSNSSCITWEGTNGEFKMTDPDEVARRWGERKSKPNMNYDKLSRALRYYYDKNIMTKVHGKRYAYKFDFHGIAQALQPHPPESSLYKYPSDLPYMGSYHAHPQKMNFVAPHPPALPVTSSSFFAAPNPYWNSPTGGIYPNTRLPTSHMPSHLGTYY
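His-tagged ERG Ets domain (1 uM in the protein solution; 300mM KCl, 50mM Tris-HCl, 1mM EDTA, 1mM DTT, pH 7.5) received compound, then a probe mix of 5 nM fluorescein-DNA and 100nM Texas-615-DNA. Fluorescence polarization was read for both dyes.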
An asterisk follows results filed as active; i = inactive; ? = inconclusive; . = no result given. Unless noted, the call rests on the fitted dose curve; in most records, active means well fitted curve in the direction sought with a large enough effect; inconclusive means small, poorly fitted or top-dose-only effect, or another doubt; inactive means no such curve, though single readings can be large; an effect the other way counts as inactive or inconclusive. Potency means the concentration at half of the fitted maximal effect.

SMILES | Mito fusion act | Abeta rescue | FUS suppressor | TDP-43 yeast inh | aSyn rescue | ERG-DNA inh
CCc1ccccc1NC(=O)c1ccc(CN2C(=O)CCn3nc(C)cc32)cc1 | . | i | i | 5.9% | . | -2.9%
Cc1cccc(N2C(=O)C(O)=C(C(=O)c3cccs3)C2c2ccc(F)cc2)n1 (centres undefined) | 13.3% | i | i | -13.4% | 7.7% | -5.4%
CCCCCCCn1c(NC(=O)CC)nc2ccccc21 | 12.1% | 22.4µM* | i | ? | ? | 4.8%
Cc1ccc(S(=O)(=O)c2nc(-c3cccs3)oc2SCC(=O)Nc2cc(C)cc(C)c2)cc1 | . | i | i | 9.5% | . | 0.9%
N#C/C(=C\c1c(Cl)cccc1Cl)c1nc2ccccc2[nH]1 | 14.4% | i | i | 11.2µM* | -45.6% | -6.4%
COc1ccc(-c2csc(N3CCN(C(=O)c4ccco4)CC3)n2)cc1 | -2.1% | i | i | 20µM* | -14.8% | -8.5%
Cc1scc(C(=O)N2CCN(c3ccc(Cl)cc3)CC2)c1C | 0.0% | i | i | 14.1µM* | 6.6% | 0.9%
COc1cc(/C=N/N2CCOCC2)ccc1OCc1ccc(Cl)cc1 | 17.9% | i | i | 11.2µM* | -1.0% | -12.3%
COC(=O)[C@H](C)NC(=O)[C@@H]1CCCN1C(=O)CNP(=O)(OCc1ccccc1)OCc1ccccc1 | . | . | i | . | . | .
COc1ccc(NC(=O)Nc2ccccc2C(=O)N2CCCC2)cc1OC | . | . | i | . | . | .
CCCCOC(=O)c1ccc(N)cc1 | 11.2µM* | i | i | ? | 0.3% | ?
COc1ccc(CNC(=O)CSc2ncc3c(n2)-c2cc(Cl)ccc2N(C)S3(=O)=O)cc1 | . | i | i | 10.4% | . | -5.3%
Cn1cc(CNC(=O)c2cc(COc3ccc4c(c3)CCCC4)on2)cn1 | 0.2% | i | . | ? | -10.2% | 1.2%
COc1ccc2c(CNCCc3ccccc3OC)c(C(=O)O)n(Cc3ccc(F)cc3Cl)c2c1 | . | i | ? | -1.4% | . | 0.8%
O=C(Nc1ccc(Cl)cc1)P(=O)(O)c1ccccc1 | . | i | i | 17.8µM* | -0.4% | 1.0%
COc1cc(C(=O)ONC(=O)c2ccc(OC(F)F)cc2)cc(OC)c1OC | 3.2% | ? | i | 8.91µM* | -48.0% | -5.4%
Cc1cccc(-n2cnc3cc(C(=O)N4CCc5ccccc54)ccc32)c1 | 7.2% | i | . | 12.6µM* | 24.4% | .
Cc1ccc(C(=O)O/N=C(\N)c2ccc(Br)cc2)cc1C | ? | i | i | ? | -12.3% | -0.8%
N#Cc1c(NC(=O)C2CC2)sc2c1CCCCC2 | 15.8µM* | i | i | 0.0% | -6.0% | -8.0%
CN(c1ccccc1)c1cc(Br)nc(Br)c1 | . | i | i | 14.1µM* | 0.4% | 5.7%
c1ccc(-c2cccc3[nH]cc(-c4ccccc4)c23)cc1 | . | . | i | . | . | .
Cc1nc(CSc2nnc(Nc3cccc(C)c3C)s2)cs1 | -16.8% | i | . | 7.94µM* | 27.6% | -11.8%
Cc1ccc(NC(=S)Nc2cccc3ccccc23)cc1 | -11.5% | ? | i | 6.0% | 3.0% | -14.7%
Cn1ncc(Cl)c1C(=O)Nc1cccc(Cl)c1 | 0.7% | i | i | 7.08µM* | 6.7% | -3.7%
C#CCNC(=O)C[C@@H]1C(=O)N(CC=C)C2=CCCCC[C@]21C(=O)OC | . | . | i | . | . | .
COc1ccc(Cl)cc1N(C)C(=O)Cc1noc2ccc(C)cc12 | . | i | i | ? | . | -8.4%
